Source: PubChem (National Center for Advancing Translational Sciences (NCATS))
DRD3 agonist – activates the human D3 dopamine receptor; D3R DiscoveRx beta-arrestin cells, luminescence, 90 min; max activation, %; 410,000 tested, 0.58% active; in the data active means max activation above about 30%
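Cells at 1500/well, incubated overnight, then treated with pinned compounds (dopamine as control) for 90 min at 37 degrees C. DiscoveRx reagent added for 30 - 60 minutes at room temperature; luminescence read.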
D1 antagonist – blocks dopamine activation of the human D1 receptor; activity change, negative = inhibition, % at 10 µM; HEK293 TREx D1 cells, calcium flux, dopamine EC80; stronger effect = lower value; AID 504652; P21728; 360,000 tested, 3.2% active; in the data active means activity change below about -30%
Target sequence (P21728 whole entry, looked up): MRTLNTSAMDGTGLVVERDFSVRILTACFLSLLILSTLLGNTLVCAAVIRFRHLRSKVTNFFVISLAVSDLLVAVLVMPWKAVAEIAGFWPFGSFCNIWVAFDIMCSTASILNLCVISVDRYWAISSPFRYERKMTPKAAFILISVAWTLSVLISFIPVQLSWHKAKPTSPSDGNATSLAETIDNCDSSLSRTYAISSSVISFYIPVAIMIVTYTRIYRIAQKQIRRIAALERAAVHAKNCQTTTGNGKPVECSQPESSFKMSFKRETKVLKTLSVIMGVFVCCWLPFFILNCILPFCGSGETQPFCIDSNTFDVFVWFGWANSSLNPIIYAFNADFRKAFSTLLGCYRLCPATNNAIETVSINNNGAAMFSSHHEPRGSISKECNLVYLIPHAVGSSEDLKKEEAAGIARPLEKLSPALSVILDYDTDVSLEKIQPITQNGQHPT
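Antagonism measured as reduced calcium response to an EC80 dopamine addition following 180 s compound pre-read; cells were inducible HEK293 Trex D1 plated overnight at 30 C, read kinetically at 1 cycle/sec.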
D1 ag – human D1 receptor agonism; 360,000 tested, 1% active; HEK293 T-REx D1 cells, calcium flux, agonist mode; P21728; activation, % at 2 µM; in the data active means activation above about 30%
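Tetracycline-induced HEK293 TREx D1 cells, force-coupled to calcium signalling, were dye-loaded with a no-wash calcium kit. Compound was pin-added after a 10 s baseline. Fluorescence was read kinetically at 1 cycle/s for 180 s, with calcium rises flagged as agonism.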
D3 antag – D3 dopamine receptor (human) antagonism; P35462; 360,000 tested, 2.5% active; max response, negative = inhibition, %; D3R cells, DiscoveRx beta-arrestin luminescence, antagonist mode; stronger effect = lower value; in the data active means max response below about -50%; inconclusive means no clear call, values can overlap the other calls
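Cells expressing the human receptor were seeded at 1500 cells/well, incubated overnight at 37 degrees C in 5% CO2, then exposed to library compounds with dopamine controls for 90 minutes at 37 degrees C before luminescent detection.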
D1 PAM – enhances dopamine response at the human D1 receptor; P21728; HEK293 TREx D1 cells, calcium flux, dopamine EC20 potentiation; potentiation, % at 10 µM; 360,000 tested, 0.036% active; AID 504651; in the data active means potentiation above about 30%
Hits are given with their value; – = inactive; ? = inconclusive; · = not tested or not shown. Hits are enriched below; roughly 6.1% of the tested compounds scored in any of these assays.

SMILES	DRD3 agonist	D1 antagonist	D1 ag	D3 antag	D1 PAM
O=S(=O)(c1ccc(F)cc1)N1CCN(c2nc(-c3ccccc3)nc3cc(Cl)ccc23)CC1	·	–	–	·	–
Cc1ccccc1CNC(=O)c1c(C)oc2c1C1=NCCN1C=N2	–	–	–	·	–
COc1ccc(C(=O)NC2CC(=O)N(c3ccc4c(c3)OCCO4)C2)cc1 (centres undefined)	–	·	–	·	–
Cc1ccc(S(=O)(=O)NN=C2C(=O)C3CCC2C3Cl)cc1 (centres undefined)	–	·	·	–	·
COc1cccc(-n2c(=O)c3c(C)c(C(=O)N(C)C)sc3n(CC(=O)Nc3ccc(C)cc3Cl)c2=O)c1	–	–	–	·	–
O=C(CCC1COc2ccccc2O1)Nc1ccc(Cl)cn1 (centres undefined)	–	–	–	-51.7	–
CCCOc1ccc(CC(=O)NNC(=S)Nc2ccccc2)cc1Br	–	–	–	-56.2	–
CN1C(CSCC(F)(F)F)Nc2cc(Cl)c(S(N)(=O)=O)cc2S1(=O)=O (centres undefined)	–	·	·	·	·
CC(NC(=O)CCNC(=O)c1ccccc1Cl)c1ccc(-n2ccnc2)cc1 (centres undefined)	–	–	–	-59.4	–
O=S(=O)(Nc1ccc2c(c1)nc1n2CCN(Cc2ccccc2)C1)c1ccc(Cl)cc1	–	–	–	-58	–
CCOc1ccc(Nc2cc(C)nc3ccc(C)cc23)cc1	–	·	·	–	·
CC(C)(C)OC(=O)C[C@H]1C/C=C\C[C@@H](CC(=O)N(CCO)Cc2ccccc2)C(=O)NC[C@H](c2ccccc2)OC1=O	–	·	·	–	·
CCC(NC(=S)NCc1ccc(F)cc1)c1ccccc1 (centres undefined)	–	–	40.2	–	–
CCN(c1ccccc1)S(=O)(=O)c1cccc(C(=O)NCC(c2cccs2)N(C)C)c1 (centres undefined)	–	–	–	-55.9	–
CC(C)c1nc(SCC(=O)c2c[nH]c3ccccc23)n[nH]1	–	–	–	-60.6	–
Cc1nc2c(OCc3ccc(Cl)cc3Cl)cccn2c1N(C)Cc1cccs1	–	·	·	-71	·
CC(=O)Nc1nc(C)nc(-c2ccccc2OC(C)=O)n1	31.3	–	–	–	–
COc1ccccc1CNC(=O)Cn1cccc1C(=O)c1ccccc1C	–	–	–	–	–
Cc1ccc2c(c1)N(CC(=O)O)C(=O)CO2	–	-30	–	–	–
CCOC(=O)C1CCN(CCCSc2ccc(C)cc2)CC1	–	·	·	-86.7	·
Cn1cccc1/C=C(/C#N)C(N)=S	–	-49.0	–	-63.3	–
COc1ccccc1C(=O)N/N=C/c1c[nH]c2ccccc12	–	–	–	–	–
O=C(c1ccc2c(c1)OCO2)N1CCC(Cc2ccccc2)CC1	–	-40	–	–	–
CCc1ccc(OCC(=O)NCCN(C)C)c(Br)c1	–	-33.6	–	–	–
C=CCN1C(=O)/C(=C2/Sc3ccc(OC)cc3N2C)SC1=Nc1ccccc1	–	–	–	–	–
SMILES	DRD3 agonist	D1 antagonist	D1 ag	D3 antag	D1 PAM
Cc1ccccc1S(=O)(=O)N1[C@@H](c2ccc(Br)cc2)C(C(=O)O)=CC[C@H]1c1ccc(Cl)cc1	–	·	·	–	·
O=C(COC(=O)c1cccs1)Nc1ccccc1C(F)(F)F	–	-32.0	31.6	–	–
COc1cc(/C=C/C(=O)N2C(=O)c3cccc(N)c3C2=O)cc(OC)c1OC	–	–	–	-82.0	–
Cc1cccc(NC(=O)c2nc[nH]c2C(=O)N[C@H](C)CO)c1	–	·	·	–	·
CC(C)C[C@H](NC(=O)[C@@H](COC(C)(C)C)NC(=O)[C@H](Cc1ccc(O)cc1)NC(=O)[C@H](CO)NC(=O)[C@H](Cc1c[nH]c2ccccc12)NC(=O)[C@H](Cc1cnc[nH]1)NC(=O)[C@@H]1CCC(=O)N1)C(=O)N[C@@H](CCCN=C(N)N)C(=O)N1CCC[C@H]1C(=O)NNC(N)=O	–	·	·	·	·
CC(C)(C)OC(=O)NCc1nnc(-c2nc3ccccc3[nH]2)o1	·	–	–	·	–
COc1ccccc1NC1=NCC(=O)N1Cc1ccccc1	–	–	–	–	–
CC(C)NCCCCOc1ccccc1-c1ccccc1	·	–	–	·	–
COc1cc(OC)cc(C(=O)NC(=S)Nc2cc3oc4ccccc4c3cc2OC)c1	–	–	–	–	–
CCN(C[C@H]1N[C@@](Cc2ccccc2)(C(=O)OC)[C@H]2C(=O)N(Cc3ccccc3)C(=O)[C@@H]12)C(=O)C1CCCCC1	–	·	·	-57.4	·
Cc1ccc(-n2c(SCC(=O)N3CCOCC3)nnc2-c2ccncc2)cc1	–	–	–	-76	–
O=C(CSc1ncccc1C(=O)Oc1ccccc1Cl)Nc1ccc(C(F)(F)F)cc1Cl	–	–	–	·	–
